Assay results as given in the supplement of paper PMC5407854, “Inhibitor of ppGalNAc-T3-mediated O-glycosylation blocks cancer cell invasiveness and lowers FGF23 levels” (eLife, 2017).
Over roughly 1,700 compounds, “T2 sensor activation Q score (MG/GFP ratio z-score vs DMSO controls)” has its median near 0.3; the highest 2% begin near 1.9. This is one part of a sample in which the highest values are shown more often than they occur.

What follows are compounds tested on ppGalNAc-T2 sensor (assay: T2 sensor activation Q score (MG/GFP ratio z-score vs DMSO controls) (SD units); higher = more sensor activation (inhibition of ppGalNAc-T2 glycosylation)). Settings: HEK293 sensor cells; 10 µM; 6 h.
Procedure: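 Cells were treated with compound at 10 uM for 6 h, then MG/GFP ratio was read by flow cytometry (10,000 cells per well, duplicate wells). Q = (R - R_neg)/SD_neg relative to DMSO vehicle controls; the signal rises when the glycosyltransferase is inhibited.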

Point of comparison: Cc1nc(SCC(=O)O)n[nH]1, “T2 sensor activation Q score” value -1.55. Against it:
- COc1ccc(-c2cc(-c3ccccc3)c(-c3ccccc3)nn2)cc1 — higher, -0.95
- CCOC(=O)Nc1ccc2nc(N3CCCCCC3)sc2c1 — higher, 0.95
- O=C(C=Cc1ccc(O)c(O)c1)c1ccccc1O — higher, -0.4
- CCOC(=O)N1CCN(Cc2c(O)ccc3ccccc23)CC1 — higher, -0.05
- CCOC(=O)N1C/C(=C\c2ccccc2)C(=O)/C(=C/c2ccccc2)C1 — higher, 2.95
- CCOc1ccc(/C=C2\CCc3ccccc3C2=O)cc1 — higher, 0.5
- CC(=O)NC1=C/C(=C\[N+](=O)[O-])C=C1O — higher, -0.65
- COc1cc2c(cc1OC)C(=O)Cc1ccc3c(c1CN(C)CC2)OCO3 — higher, 1.1
- CCN1CCCCC(=NO)C(=NO)CCCC1 — higher, 1.05
- COc1ccc(OC(=O)Nc2ccc([N+](=O)[O-])cc2OC)cc1 — higher, 0.95
- O=C1C2C3C=CC(O3)C2C(=O)N1Nc1ccccc1 (stereo unspecified) — higher, 0.25
- C(=N\Nc1nnn(Cc2ccccc2)n1)/c1ccccc1 — higher, 0.5
- Nc1ccc(-c2nc3nc(N)nc(N)c3nc2-c2ccc(N)cc2)cc1 — higher, 4.95
- CCN(CC)CCNc1c(C)cc(CO)c(Cl)c1C — higher, 0.25
- C#CC(C)OCC1CNC(=S)O1 (stereo unspecified) — higher, -1.4
- CN(C)c1ccc(/C=N\NC(=O)c2cnc3ccccc3c2)cc1 — higher, -0.3
- NS(=O)(=O)c1cc2c(cc1Cl)NC(CC1CCCC1)NS2(=O)=O (stereo unspecified) — higher, 0.8
- S=c1cn[nH]c2ccccc12 — higher, 0.55
- S=c1[nH]c2ccccc2c2ccccc12 — higher, 1.95
- S=c1[nH]c2ccccc2n2cccc12 — higher, 1.1
- O=C(c1ccccc1)c1ccc(Sc2ccc([N+](=O)[O-])cc2)cc1 — higher, 7.7
- CSC(=O)NC(=O)NC(=O)c1ccc([N+](=O)[O-])cc1 — higher, 1.05
- O=C(c1ccccc1)c1ccc(-c2ccc(O)cc2)cc1 — higher, 1.55
- CCN(CC)CCN1c2ccccc2Sc2ccc3ccccc3c21 — higher, -0.8
- OC(c1cc(-c2ccc(C(F)(F)F)cc2)nc(C(F)(F)F)c1)C1CCCCN1 (stereo unspecified) — higher, 0.5
- CCCCSc1ncnc2[nH]ncc12 — higher, 0.45
- O=[N+]([O-])c1ccc2c3ccccc3[s+]([O-])c2c1 (stereo unspecified) — higher, 0.25
- CC(C)NCC1CCc2cc(CO)c([N+](=O)[O-])cc2N1 (stereo unspecified) — higher, -0.55
- Cc1ccc(Cl)cc1NC(=O)c1cc2ccccc2cc1O — higher, -0.35
- CCOC(=O)Cc1cc(=O)c2cc(C)ccc2[nH]1 — higher, 0.8
